# What was measured:
# Experiment in all cases: universal protein binding microarray (PBM); transcription factors of Arabidopsis thaliana; high values mean tight binding
# GST-ANAC092(1-176) = molecular target: T1, GST-ANAC092(1-176) (Arabidopsis thaliana, UniProt Q9FKA0 1-176); conditions: protein: recombinant; tags: GST; chain copies: 2; dsDNA, one strand shown
# T1 sequence: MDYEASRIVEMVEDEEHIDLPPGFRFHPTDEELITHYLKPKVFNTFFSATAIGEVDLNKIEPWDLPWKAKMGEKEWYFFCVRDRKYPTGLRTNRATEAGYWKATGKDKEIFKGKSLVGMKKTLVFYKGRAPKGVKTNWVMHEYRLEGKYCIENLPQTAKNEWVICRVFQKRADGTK
# Procedure, shortened: (§1)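 Cells were induced to make GST-tagged NAC-domain, full-length or DNA-binding-domain proteins, and zinc acetate was added for zinc-finger proteins. These proteins were purified on glutathione–Sepharose 4B, quantified by A280 or anti-GST western blot, and applied in duplicate at 200 to 500 nM final to custom all-10-mer Agilent 4 × 180K arrays that primer extension had made double-stranded. Binding is given as the normalised enrichment score (E-score) for scored gapped and ungapped 8-mers.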
# GST-NTL6(1-168) = GST-NTL6(1-168) (Arabidopsis thaliana, UniProt Q9SCK6 1-168); conditions: protein: recombinant; tags: GST; chain copies: 2; dsDNA, one strand shown
# Procedure, shortened: as §1
# GST-ANAC055(1-171) = molecular target: T2, GST-ANAC055(1-171) (Arabidopsis thaliana, UniProt Q9LDY8 1-171); conditions: protein: recombinant; tags: GST; chain copies: 2; dsDNA, one strand shown
# T2 sequence: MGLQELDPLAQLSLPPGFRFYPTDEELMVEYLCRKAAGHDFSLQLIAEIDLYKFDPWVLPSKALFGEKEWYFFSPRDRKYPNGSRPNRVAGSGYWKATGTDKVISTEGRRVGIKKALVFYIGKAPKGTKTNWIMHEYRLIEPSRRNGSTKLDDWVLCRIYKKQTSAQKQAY
# Procedure, shortened: as §1
# GST-ATAF1 NAC domain = molecular target: T3, GST-ATAF1 NAC domain (Arabidopsis thaliana, UniProt Q39013 7-158); conditions: protein: recombinant; tags: GST; chain copies: 2; dsDNA, one strand shown
# T3 sequence: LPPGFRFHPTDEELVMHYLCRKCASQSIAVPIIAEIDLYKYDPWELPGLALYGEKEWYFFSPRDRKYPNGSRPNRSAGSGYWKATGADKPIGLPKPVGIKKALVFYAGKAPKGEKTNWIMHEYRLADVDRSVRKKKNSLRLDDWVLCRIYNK
# Procedure, shortened: as §1
# GST-NST2(1-184) = molecular target: T4, GST-NST2(1-184) (Arabidopsis thaliana, UniProt Q9M274 1-184); conditions: protein: recombinant; tags: GST; chain copies: 2; dsDNA, one strand shown
# T4 sequence: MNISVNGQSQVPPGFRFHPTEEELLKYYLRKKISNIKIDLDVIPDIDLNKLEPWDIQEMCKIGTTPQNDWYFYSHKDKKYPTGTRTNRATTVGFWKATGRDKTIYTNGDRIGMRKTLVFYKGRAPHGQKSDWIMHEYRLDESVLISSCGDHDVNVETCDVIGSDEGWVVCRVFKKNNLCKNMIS
# Procedure, shortened: as §1
# GST-SND1(1-203) = molecular target: T5, GST-SND1(1-203) (Arabidopsis thaliana, UniProt Q9LPI7 1-203); conditions: protein: recombinant; tags: GST; chain copies: 2; dsDNA, one strand shown
# T5 sequence: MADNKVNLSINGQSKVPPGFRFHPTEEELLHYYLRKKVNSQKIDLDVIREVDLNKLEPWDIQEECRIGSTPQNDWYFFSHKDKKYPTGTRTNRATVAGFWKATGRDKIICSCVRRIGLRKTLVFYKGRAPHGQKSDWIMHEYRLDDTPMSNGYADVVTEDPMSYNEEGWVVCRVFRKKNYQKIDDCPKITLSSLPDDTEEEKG
# Procedure, shortened: as §1
# GST-VND3 NAC domain = molecular target: T6, GST-VND3 NAC domain (Arabidopsis thaliana, UniProt Q9FH59 12-162); conditions: protein: recombinant; tags: GST; chain copies: 2; dsDNA, one strand shown
# T6 sequence: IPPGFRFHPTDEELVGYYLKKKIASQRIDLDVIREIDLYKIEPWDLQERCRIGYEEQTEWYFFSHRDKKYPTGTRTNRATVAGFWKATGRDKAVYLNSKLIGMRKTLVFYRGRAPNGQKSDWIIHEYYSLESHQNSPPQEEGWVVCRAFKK
# Procedure, shortened: as §1
# GST-VND7 NAC domain = molecular target: T7, GST-VND7 NAC domain (Arabidopsis thaliana, UniProt Q9C8W9 9-158); conditions: protein: recombinant; tags: GST; chain copies: 2; dsDNA, one strand shown
# T7 sequence: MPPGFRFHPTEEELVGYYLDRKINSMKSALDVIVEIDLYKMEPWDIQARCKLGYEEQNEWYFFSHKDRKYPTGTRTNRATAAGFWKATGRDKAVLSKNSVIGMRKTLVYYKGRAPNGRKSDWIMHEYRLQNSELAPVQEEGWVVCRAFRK
# Procedure, shortened: as §1
# GST-WRKY1(266-371) = GST-WRKY1(266-371) (Arabidopsis thaliana, UniProt Q9SI37 266-371); conditions: protein: recombinant; tags: GST; dsDNA, one strand shown
# Procedure, shortened: as §1
# [1] = molecular target: T8, GST-ANAC092(1-285) full length (Arabidopsis thaliana, UniProt Q9FKA0 1-285); conditions: protein: recombinant; tags: GST; chain copies: 2; dsDNA, one strand shown
# T8 sequence: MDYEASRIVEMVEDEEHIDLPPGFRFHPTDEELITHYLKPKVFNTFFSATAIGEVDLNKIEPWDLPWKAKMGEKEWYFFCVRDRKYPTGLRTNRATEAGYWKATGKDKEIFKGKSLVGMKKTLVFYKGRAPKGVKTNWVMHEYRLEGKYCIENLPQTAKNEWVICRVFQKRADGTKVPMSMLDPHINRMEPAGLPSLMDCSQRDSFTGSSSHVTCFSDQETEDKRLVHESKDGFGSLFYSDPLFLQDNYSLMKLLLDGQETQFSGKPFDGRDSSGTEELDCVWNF
# Procedure, shortened: as §1
# GST-NAP(1-166) = molecular target: T9, GST-NAP(1-166) (Arabidopsis thaliana, UniProt O49255 1-166); conditions: protein: recombinant; tags: GST; chain copies: 2; dsDNA, one strand shown
# T9 sequence: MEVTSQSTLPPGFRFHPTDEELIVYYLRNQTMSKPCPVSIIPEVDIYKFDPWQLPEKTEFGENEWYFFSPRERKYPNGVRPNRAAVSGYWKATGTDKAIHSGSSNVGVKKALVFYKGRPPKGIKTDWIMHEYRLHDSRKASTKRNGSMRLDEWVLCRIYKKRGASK
# Procedure, shortened: as §1
# GST-NTL8 NAC domain = molecular target: T10, GST-NTL8 NAC domain (Arabidopsis thaliana, UniProt Q9XIN7 14-156); conditions: protein: recombinant; tags: GST; chain copies: 2; dsDNA, one strand shown
# T10 sequence: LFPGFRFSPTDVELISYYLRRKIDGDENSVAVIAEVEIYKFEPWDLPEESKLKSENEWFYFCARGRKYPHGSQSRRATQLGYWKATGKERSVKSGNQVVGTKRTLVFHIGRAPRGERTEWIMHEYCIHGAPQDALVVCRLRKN
# Procedure, shortened: as §1
# GST-ANAC019 NAC domain = molecular target: T11, GST-ANAC019 NAC domain (Arabidopsis thaliana, UniProt Q9C932 14-162); conditions: protein: recombinant; tags: GST; chain copies: 2; dsDNA, one strand shown
# T11 sequence: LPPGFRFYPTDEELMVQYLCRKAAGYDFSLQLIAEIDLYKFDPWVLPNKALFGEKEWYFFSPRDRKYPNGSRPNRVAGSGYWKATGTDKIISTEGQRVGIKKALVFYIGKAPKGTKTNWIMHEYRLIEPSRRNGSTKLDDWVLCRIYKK
# Procedure, shortened: as §1
# Sequence of GST-WRKY1(266-371) (Q9SI37 266-371): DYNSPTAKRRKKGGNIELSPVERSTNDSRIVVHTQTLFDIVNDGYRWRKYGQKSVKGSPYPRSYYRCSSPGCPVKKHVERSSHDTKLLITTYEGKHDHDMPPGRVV
# Sequence of GST-NTL6(1-168) (Q9SCK6 1-168): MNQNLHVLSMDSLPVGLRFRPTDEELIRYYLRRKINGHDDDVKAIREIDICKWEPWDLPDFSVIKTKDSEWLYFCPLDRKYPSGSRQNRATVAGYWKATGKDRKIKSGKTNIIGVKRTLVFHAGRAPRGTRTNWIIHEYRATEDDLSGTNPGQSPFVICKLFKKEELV
Sequence,binding signal (GST-ANAC092(1-176)),binding signal (GST-NTL6(1-168)),binding signal (GST-ANAC055(1-171)),binding signal (GST-ATAF1 NAC domain),binding signal (GST-NST2(1-184)),binding signal (GST-SND1(1-203)),binding signal (GST-VND3 NAC domain),binding signal (GST-VND7 NAC domain),binding signal (GST-WRKY1(266-371)),binding signal [1],binding signal (GST-NAP(1-166)),binding signal (GST-NTL8 NAC domain),binding signal (GST-ANAC019 NAC domain)
AAGTCTAC,0.0876 E-score,0.202 E-score,0.158 E-score,0.0826 E-score,0.103 E-score,0.0865 E-score,0.0561 E-score,0.0651 E-score,0.412 E-score,,,,
ACAAGTCA,0.0976 E-score,0.0563 E-score,,,0.0664 E-score,0.114 E-score,0.0796 E-score,0.0869 E-score,0.43 E-score,0.276 E-score,0.146 E-score,0.0517 E-score,
CTTGCGTC,0.337 E-score,,0.0764 E-score,0.0507 E-score,0.106 E-score,0.162 E-score,0.0748 E-score,0.058 E-score,0.0999 E-score,0.402 E-score,0.21 E-score,,0.0715 E-score
CGTATACG,0.195 E-score,,0.363 E-score,0.407 E-score,0.0918 E-score,0.0859 E-score,0.321 E-score,0.395 E-score,0.0731 E-score,0.283 E-score,0.397 E-score,,0.354 E-score
TCACGTCA,0.429 E-score,,0.354 E-score,0.321 E-score,0.188 E-score,0.343 E-score,0.322 E-score,0.367 E-score,0.292 E-score,0.429 E-score,0.329 E-score,,0.38 E-score
GACGTAAA,0.355 E-score,,0.256 E-score,0.365 E-score,0.333 E-score,0.431 E-score,0.329 E-score,0.204 E-score,0.0785 E-score,0.399 E-score,0.311 E-score,,0.298 E-score
TACGTCAA,0.363 E-score,,0.194 E-score,0.291 E-score,0.341 E-score,0.44 E-score,0.23 E-score,0.205 E-score,0.402 E-score,0.417 E-score,0.241 E-score,,0.216 E-score
GTACGGCA,0.395 E-score,,0.362 E-score,0.385 E-score,0.178 E-score,0.236 E-score,0.424 E-score,0.425 E-score,0.0953 E-score,0.439 E-score,0.342 E-score,,0.451 E-score
CGTGGTCA,0.128 E-score,,0.0851 E-score,0.0537 E-score,,0.0883 E-score,0.164 E-score,0.128 E-score,0.431 E-score,0.195 E-score,,,0.189 E-score
GCAAGTCA,0.187 E-score,0.0738 E-score,,0.0771 E-score,0.0804 E-score,0.175 E-score,0.115 E-score,0.12 E-score,0.423 E-score,0.301 E-score,,,
AACACGTC,0.397 E-score,,0.325 E-score,0.316 E-score,0.0538 E-score,0.12 E-score,0.343 E-score,0.312 E-score,0.131 E-score,0.428 E-score,0.262 E-score,,0.33 E-score
GAAAGGAA,0.21 E-score,0.32 E-score,0.168 E-score,0.188 E-score,0.228 E-score,0.234 E-score,0.209 E-score,0.231 E-score,0.0968 E-score,0.2 E-score,,0.422 E-score,0.134 E-score
GCGTGTCA,0.331 E-score,,0.195 E-score,0.193 E-score,0.0663 E-score,0.0867 E-score,0.0583 E-score,0.189 E-score,0.0865 E-score,0.408 E-score,0.186 E-score,,0.231 E-score
GACGCAAC,0.438 E-score,,0.293 E-score,0.282 E-score,0.295 E-score,0.325 E-score,0.295 E-score,0.259 E-score,0.0608 E-score,0.457 E-score,0.37 E-score,,0.294 E-score
AGTCAACA,0.161 E-score,0.0859 E-score,0.0844 E-score,0.152 E-score,0.0624 E-score,0.19 E-score,0.13 E-score,0.0805 E-score,0.488 E-score,0.0634 E-score,,0.0937 E-score,0.125 E-score

# Reference: paper PMC4081100, “A DNA-binding-site landscape and regulatory network analysis for NAC transcription factors in Arabidopsis thaliana”
